SARS PLP yeast – blocks SARS-CoV papain-like protease in a yeast assay | S. cerevisiae expressing SARS-CoV PLpro, growth rescue | Potency, µM (titrated, usually from 32.9 µM), hits mostly activators | 0.19% of 330,000 active | AID 485353; calls by dose curve; further: nearly all actives have a fitted effect of over 55% in size
Pf growth 48h – P. falciparum growth inhibition at 48 hours (one generation). P. falciparum luciferase growth in erythrocytes, 48 h. Potency, µM (titrated, usually from 28.7 µM), usual class: inhibitors. 5.9% of 310,000 active
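Parasite viability was followed by luminescence of a genomically integrated firefly luciferase. Cultures held 0.1% parasitemia at 2% hematocrit (final), incubated under 5% CO2 at 37 C.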
HCV inhibitor – blocks hepatitis C virus; Huh7.5.1 HCVcc-Cre infection, luciferase reporter, 44 h; Potency, µM (series often up to 41.8 µM), hits mostly inhibitors; 3.4% of 340,000 active; AID 651820
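A cell-based infection assay in which seeded cells (1,000 per well) receive test compound after 4 h, are inoculated with HCVcc-Cre at approximately 0.5 moi, and are incubated 44 h before luminescence detection.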
NS1 inh – influenza NS1 inhibition; Potency, µM (top dose mostly 46.1 µM); 0.4% of 270,000 active; calls by dose curve; further: actives are rising curves; nearly all actives have a fitted effect of over 50% in size
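Recovery from NS1-induced slow growth read by OD600 in budding yeast switched to galactose assay medium (pH 6.0, -URA) at 1:100 dilution. Compound 23 nl per well; the matching strain lacking NS1 serves as control.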
Pf growth 96h – P. falciparum growth inhibition at 96 hour, primary screen for plastid delayed-death inhibitors; P. falciparum luciferase reporter growth, 96 h; Potency, µM (top dose mostly 28.7 µM), actives largely listed as inhibitors; 6.9% of 320,000 active; AID 504834
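Parasite growth measured via integrated firefly luciferase reporter in P. falciparum. Infected erythrocytes at 2% hematocrit, 0.05% parasitemia final were treated 96 hours at 37 C under 5% CO2, and luminescence was read.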
AMA1-RON2 inh – inhibitors of Plasmodium falciparum AMA1-RON2 interaction; AlphaScreen AMA1-biotinylated RON2 peptide binding; Potency, µM (series often up to 58.2 µM), usual class: inhibitors; 0.2% of 360,000 active; AID 720542; further: nearly all actives have a fitted effect of over 45% in size
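AMA1 (3D7) with his tag at 25 nM final met compounds first, then biotinylated RON2 peptide at 25 nM; detection used donor plus acceptor beads, 10 µg/mL apiece, read by AlphaScreen after 30 min at room temperature.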
Hits are given with their value. Rows were chosen to be rich in hits. Some 12% of all compounds tested hit in one or more screens of this group. Unless noted, the call rests on the fitted dose curve; in most records, active means well fitted curve in the direction sought with a large enough effect; inconclusive means small, poorly fitted or top-dose-only effect, or another doubt; inactive means no such curve, though single readings can be large; an effect the other way counts as inactive or inconclusive.

For O=C(Nc1ccccc1)NC1CCCc2ccccc21 (stereo not drawn) the results were SARS PLP yeast inactive, Pf growth 48h inconclusive, HCV inhibitor inactive, NS1 inh inactive, Pf growth 96h inactive and AMA1-RON2 inh inactive.
For CC(=O)Nc1ccc(CN2C(=O)C(C)ON=C2c2ccccc2-c2ccco2)cc1 (stereo not drawn) the results were AMA1-RON2 inh inactive.
`CC1Sc2ccc(S(=O)(=O)N3CCC(C(=O)NCC(C)c4ccccc4)CC3)cc2NC1=O` (stereo not drawn) gave SARS PLP yeast inactive, Pf growth 48h inconclusive, HCV inhibitor 11µM, NS1 inh inactive, Pf growth 96h inactive and AMA1-RON2 inh inactive.
CC[C@]12c3[nH]c4ccc(Cl)cc4c3CCN1C(=O)[C@@H](CC(=O)NC/C=C(\C)CCC=C(C)C)C[C@@H]2C(=O)N1CCN(C(=O)C2CC2)CC1 was read as SARS PLP yeast inactive, HCV inhibitor 22µM and AMA1-RON2 inh inactive.
`c1ccc(Cc2nnc3sc(-c4cccs4)nn23)cc1` gave SARS PLP yeast inactive, Pf growth 48h inconclusive, HCV inhibitor inactive, NS1 inh inactive, Pf growth 96h inactive and AMA1-RON2 inh inactive.
For Cc1ccc(S(=O)(=O)Nc2cc3c4c(c2)CCN4C(=O)CC3)cc1 the results were Pf growth 48h inactive, HCV inhibitor inactive, Pf growth 96h inactive and AMA1-RON2 inh inactive.
`CC1(C)CC(=O)C2=C(C1)c1c(ccc3ccccc13)NC2c1ccc(OCC(=O)O)cc1` (stereo not drawn) gave SARS PLP yeast inactive, Pf growth 48h 10.4µM, HCV inhibitor inactive, NS1 inh inactive, Pf growth 96h inactive and AMA1-RON2 inh inactive.
For CC(C)N(Cc1ccccc1)C(=O)CN1C(=O)NC(Cc2ccccc2)(c2ccccc2)C1=O (stereo not drawn) the results were SARS PLP yeast inactive, Pf growth 48h inconclusive, HCV inhibitor inactive, NS1 inh inactive, Pf growth 96h 12µM and AMA1-RON2 inh inactive.
`O=C(N/N=C/c1ccc([N+](=O)[O-])o1)c1ccc(NS(=O)(=O)c2cccs2)cc1` gave SARS PLP yeast inactive, Pf growth 48h 3.7µM, HCV inhibitor inactive, NS1 inh inactive, Pf growth 96h 0.93µM and AMA1-RON2 inh inactive.
Cn1c(CC(=O)Nc2ccccc2C(F)(F)F)c(Sc2ccccc2)c2ccccc21 was read as SARS PLP yeast inactive, Pf growth 48h 14.7µM, HCV inhibitor inactive, NS1 inh inactive, Pf growth 96h inactive and AMA1-RON2 inh inactive.
Screening OC[C@H]1O[C@@H](c2nc(-c3ccccc3Br)no2)[C@H](O)[C@@H](O)[C@H]1O returned AMA1-RON2 inh inactive.
Screening COc1ccc2c(c1)OC[C@H]1[C@H]2N2C(=O)CN(CC3CCCO3)C(=O)[C@@]2(C)[C@H]1c1ccccc1 (stereo partly drawn) returned SARS PLP yeast inactive, Pf growth 48h inconclusive, HCV inhibitor inactive, Pf growth 96h inconclusive and AMA1-RON2 inh inactive.
For COc1cccc(C=NNC(=S)NN=Cc2cccc(OC)c2OC)c1OC the results were HCV inhibitor inconclusive and AMA1-RON2 inh inactive.
`CCOC(=O)c1c(NC(=O)C2=C(C)NC(=S)NC2c2ccc(C)cc2)sc(C)c1C` (stereo not drawn) gave SARS PLP yeast inactive, Pf growth 48h 11.7µM, HCV inhibitor 10µM, NS1 inh inactive, Pf growth 96h inconclusive and AMA1-RON2 inh inactive.
Screening NC(=O)c1ccc(NC(=O)CSc2nnc(C3CCCCC3)n2N)cc1 returned SARS PLP yeast inactive, Pf growth 48h inactive, HCV inhibitor inactive, NS1 inh inactive, Pf growth 96h inactive and AMA1-RON2 inh inactive.
Fc1ccccc1OCCSc1ncnc2nc[nH]c12 was read as SARS PLP yeast inactive, Pf growth 48h inactive, HCV inhibitor inactive, NS1 inh inactive, Pf growth 96h 4.7µM and AMA1-RON2 inh inactive.
`CCOc1ccc(NC(=O)CCS(=O)(=O)c2ccc(C)cc2)cc1` gave SARS PLP yeast inactive, Pf growth 48h inactive, HCV inhibitor inactive, NS1 inh inactive, Pf growth 96h inactive and AMA1-RON2 inh inactive.
Screening C#CCN(C[C@H]1[C@H](OC(=O)NCc2ccccc2F)[C@H](OC(=O)NCc2ccccc2F)C[C@H]2C(=O)N(c3ccccc3)C(=O)[C@@H]12)S(=O)(=O)c1ccc(C)cc1 returned AMA1-RON2 inh inactive.

Screening results as filed in PubChem BioAssay.
